# Compound activity from PubChem BioAssay.
# TcdB GH inh = TcdB glycohydrolase inhibitors, primary screen, biochemical, single point, plate reader. Toxin B (Clostridioides difficile), P18177. TcdB glycohydrolase enzymatic assay. inhibition, % at 9.99 µM. 350,000 compounds, 0.24% hits. AID 652162, 2013; in the data active = inhibition above about 10%
# BoNT-F LC inh = BoNT/F light chain protease inhibitors, primary screen, biochemical, flow cytometry, MLPCN library; inhibition, % at 10 µM; Multiplex microsphere protease cleavage assay; 360,000 compounds, 0.22% hits; AID 588497, 2011; in the data active = inhibition above about 35%, passing the limit was not always enough; inconclusive = no clear call, values can overlap the other calls; also: plate controls were buffer without enzyme for full effect and enzyme alone for no effect
# BoNT-A LC inh2 = BoNT/A light chain protease inhibitors, primary screen, biochemical, flow cytometry, MLPCN library; Botulinum neurotoxin type A light chain protease (Clostridium botulinum A str. ATCC 3502); multiplex microsphere protease substrate cleavage; inhibition, % at 10 µM; 360,000 compounds, 0.17% hits; AID 588499, 2011; also: plate controls were buffer without enzyme for full effect and enzyme alone for no effect
# Anthrax LF prot = Bacillus anthracis LF protease inhibitors, primary screen, biochemical, multiplex microsphere, MLPCN library; 360,000 compounds, 0.12% hits; Lethal factor (Bacillus anthracis), P15917; multiplex microsphere protease cleavage assay; inhibition, % at 10 µM; also: plate controls were buffer without enzyme for full effect and enzyme alone for no effect
# Bead autofluor = compound fluorescence in toxin protease inhibitor counterscreen | compound autofluorescence counterscreen, microsphere flow cytometry; active compounds read high | fluorescence intensity (concentration not given with the values) | 360,000 compounds, 3.1% hits | AID 624483; in the data active = fluorescence intensity above about 16000; inconclusive = no clear call, values can overlap the other calls
# * marks the source's active call; other numbers are inactive results; ? = inconclusive; nt = no result given. Shown is part of a subset that was picked to be rich in hits. Rule as the data show it, unless noted: active = inhibition above about 30%; inconclusive = no clear call, values can overlap the other calls; inactive = below that.
SMILES,TcdB GH inh,BoNT-F LC inh,BoNT-A LC inh2,Anthrax LF prot,Bead autofluor
Cc1ccc2sc3ccc(NC(=O)c4ccccc4Cl)cc3c(=O)c2c1,nt,4,8,11,22506*
CC(=O)Nc1ccc(NC(=O)[C@@H]2CCCN2S(=O)(=O)c2ccc3c(c2)OCCO3)cc1,16*,-5,0,-2,4256
C[C@@H]1CN([C@@H](C)CO)C(=O)c2cc(C3=CCCC3)cnc2O[C@H]1CN(C)Cc1ccccc1C(=O)O,0,nt,nt,nt,nt
CCN(CC)C(=O)c1ccc2c(=O)n(CCOC)c(=S)[nH]c2c1,nt,3,?,-5,20993*
O=C(C[C@H]1CC[C@@H]2[C@H](COC[C@@H](O)CN2C(=O)Nc2cc(Cl)cc(Cl)c2)O1)NCC1CCCCC1,0,nt,nt,nt,nt
C[C@H]1CN([C@@H](C)CO)C(=O)c2cc(C#Cc3ccc(F)cc3)cnc2O[C@@H]1CN(C)C,1,nt,nt,nt,nt
Cc1cc2c(c(=O)n1CCN(C)C)C(c1ccc(Cl)cc1)C(C#N)=C(N)O2 (stereo unspecified),1,-7,?,-2,24829*
CCn1c(O)c(/C=N/N=C2CCCCC2)c2cc(C3=NNC(=O)CC3)ccc21,0,-12,0,-8,5560
Cc1ccccc1-c1cc(C(=O)Nc2sc(C(=O)OC(C)C)c(C)c2C#N)c2ccccc2n1,nt,1,2,-4,16235*
COc1ccc(Cl)cc1NC(=O)CSc1nnc(CNC(=O)c2ccco2)o1,0,-1,0,0,2027
CCOC(=O)c1ccc(NC(=S)NN)cc1,-1,-2,-1,-5,3494
Cc1cc(N2C(=O)C3C4c5ccccc5C(c5ccccc54)C3C2=O)no1 (stereo unspecified),nt,3,2,-3,21886*
CCCC#Cc1ccc2c(c1)O[C@@H](CN(C)C(C)=O)[C@H](C)CN([C@@H](C)CO)S2(=O)=O,1,nt,nt,nt,nt
O=C(OCc1ccc(Cl)cc1)c1ccccc1C(=O)c1ccccc1,nt,-8,-3,-12,17651*
CC1=C(C)[N+](=O)C2CCCCC2N1[O-] (stereo unspecified),nt,-7,?,-5,17133*
COc1ccc(CN2C(=O)c3cccnc3C2Nc2ccc(C)cc2)cc1 (stereo unspecified),nt,-9,-1,2,3688
COC(=O)NC1CSCC1OC(=O)c1ccc(Br)cc1 (stereo unspecified),nt,2,?,-3,22183*
CN1CCN(CCNC(=O)Nc2ccc(Cl)cc2)CC1,-1,?,1,-7,3685
C[C@H](CO)N1C[C@H](C)[C@@H](CN(C)S(=O)(=O)c2ccc(Cl)cc2)OCCCC[C@H](C)Oc2ccc(NC(=O)Nc3cccc4ccccc34)cc2C1=O,0,nt,nt,nt,nt
CCCCC(=O)N1CCCC(c2nc3c(nnn3Cc3cc(C)ccc3C)c(=O)[nH]2)C1 (stereo unspecified),nt,10,0,-3,9608
Cc1cccc(NC(=O)c2ccccc2C(=O)O)c1,nt,3,1,-1,19743*
Cc1noc(C)c1NC(=O)N(C)C[C@@H]1Oc2ccc(NS(=O)(=O)c3ccc(Cl)cc3)cc2CC(=O)N([C@H](C)CO)C[C@@H]1C,-4,nt,nt,nt,nt
CO/N=C/c1cc([N+](=O)[O-])ccc1Sc1ccc(C)cc1,nt,2,?,-1,21195*
O=C(c1ccc2c(c1)OCO2)N1CCCc2ccccc21,nt,-2,0,-2,3382
Cn1c(SCC(=O)NCc2ccccc2)nnc1-c1ccc(NC(=O)CCc2ccccc2)cc1,nt,-16,-1,-4,2922
SMILES,TcdB GH inh,BoNT-F LC inh,BoNT-A LC inh2,Anthrax LF prot,Bead autofluor
CCOc1ccccc1NC(=O)CSc1nnc(-c2ccco2)n1Cc1ccco1,nt,2,2,-12,21394*
COC(=O)n1c(=O)oc2ccc(S(=O)(=O)N3CCCCC3)cc21,1,2,0,-7,4974
CCCCn1c(SCC(=O)Nc2cc(C)[nH]n2)nc2ccsc2c1=O,nt,2,5,-3,18853*
CCc1nnc(NC(=O)CSc2nnc(-c3ccco3)n2CC)s1,nt,0,-2,2,22759*
C[C@@H]1CCCCO[C@@H](CN(C)C(=O)Nc2ccc(F)cc2)[C@@H](C)CN([C@@H](C)CO)C(=O)c2cc(NC(=O)C3CCCCC3)ccc2O1,0,nt,nt,nt,nt
CCOC(=O)N1CCN(C(=O)c2ccc(NC(C)=O)cc2)CC1,nt,7,1,3,12835
COC(=O)c1c(C)oc2ccc(N(C(C)=O)S(=O)(=O)c3ccccc3)cc12,0,3,2,-3,4204
O=C(Nc1ccccc1C(=O)Nc1ccccn1)c1ccccc1F,2,45*,1,11,4072
COc1ccc(S(=O)(=O)Nc2ccc3c(c2)C(=O)N([C@@H](C)CO)C[C@H](C)[C@H](CN(C)Cc2ccc(C(F)(F)F)cc2)OCCCC[C@H](C)O3)cc1,0,nt,nt,nt,nt
COc1ccccc1C#Cc1ccc2c(c1)O[C@@H](CN(C)Cc1ccccc1)[C@H](C)CN([C@@H](C)CO)S2(=O)=O,1,nt,nt,nt,nt
COc1ccc(-c2cc(C(=O)NCCc3ccccc3)no2)cc1OC,nt,2,4,-1,20927*
